In the library only some 12% were active in any assay of this set; here they are far more common.
JMJD2A Tudor = inhibitors of human JMJD2A Tudor domain. O75164. AlphaScreen JMJD2A-Tudor / H3K4me3 peptide binding. Potency, µM (titrated, usually from 114 µM), without a hit: at the highest dose activity change, negative = inhibition, most hits filed as inhibitors. 4.4% of 390,000 active. AID 504339; note: % is set by controls: 0 for no effect and ±100 for the full control effect; nearly all actives have a fitted effect of over 50% in size
HP1b binding inh = blocks HP1-beta chromodomain binding to methylated histone tails; P83916; AlphaScreen HP1-beta / biotin-H3K9me3 peptide binding; Potency, µM (top dose mostly 114 µM), for inactives: top-dose activity change, negative = inhibition, actives largely listed as inhibitors; 0.56% of 390,000 active; AID 540317; note: nearly all actives have a fitted effect of over 70% in size
Target sequence (P83916 whole entry, looked up): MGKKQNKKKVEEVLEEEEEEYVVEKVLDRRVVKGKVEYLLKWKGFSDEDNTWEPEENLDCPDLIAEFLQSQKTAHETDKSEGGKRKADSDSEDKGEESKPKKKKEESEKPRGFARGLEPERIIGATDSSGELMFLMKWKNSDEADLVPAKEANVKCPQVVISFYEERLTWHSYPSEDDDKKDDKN
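AlphaScreen: HP1-beta (50 nM) preformed 30 min with biotin-H3(1-18)K9me3 peptide (50 nM) in PBS pH 7.4, 0.01% Tween-20. Compound added for 30 min at RT, then streptavidin donor/nickel chelate acceptor beads (10 ug/mL) for 30 min.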
BAZ2B block = inhibitors of human BAZ2B bromodomain. Q9UIF8. AlphaScreen BAZ2B-H3K14Ac peptide displacement. Potency, µM (top dose mostly 114 µM), for the others: top-dose activity change, negative = inhibition, hits mostly inhibitors. 4.4% of 360,000 active. AID 504333; note: % is set by controls: 0 for no effect and ±100 for the full control effect; nearly all actives have a fitted effect of over 60% in size
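AlphaScreen displacement of biotin-H3(5-23)K14Ac peptide (50 nM final) from BAZ2B (50 nM final) in PBS pH 7.4, 0.01% Tween-20; complex preformed 30 min RT, then compounds (top 110 uM) 30 min RT, beads 20 min dark.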
G9a block = inhibitors of human histone lysine methyltransferase G9a. 8.8% of 350,000 active. G9a H3K9 monomethylation, AlphaScreen, 2 h. Potency, µM (series often up to 102 µM), for the others: at the top dose activity, negative = inhibition, actives largely listed as inhibitors. AID 504332; note: % is set by controls: 0 for no effect and ±100 for the full control effect; nearly all actives have a fitted effect of over 75% in size
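G9a (20 nM) preincubated 15 min RT with compounds, then 500 nM biotinylated H3K9 peptide and 20 uM SAM added; 2 h RT reaction. Monomethyl-H3K9 product detected by AlphaScreen with anti-H3K9me1 antibody, streptavidin donor and anti-rabbit IgG acceptor beads.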
PLK1 PBD block = blocks phosphopeptide binding to human PLK1 polo-box domain. 2.8% of 360,000 active. P53350. AID 720504. Potency, µM, without a hit: max response, negative = inhibition, hits mostly inhibitors. Plk1 PBD binding of FITC phosphopeptide, fluorescence polarization; note: series mostly up to about 57 µM; % is set by controls: 0 for no effect and ±100 for the full control effect; nearly all actives have a fitted effect of over 65% in size
Target sequence (P53350 whole entry, looked up, the tested form may be a part): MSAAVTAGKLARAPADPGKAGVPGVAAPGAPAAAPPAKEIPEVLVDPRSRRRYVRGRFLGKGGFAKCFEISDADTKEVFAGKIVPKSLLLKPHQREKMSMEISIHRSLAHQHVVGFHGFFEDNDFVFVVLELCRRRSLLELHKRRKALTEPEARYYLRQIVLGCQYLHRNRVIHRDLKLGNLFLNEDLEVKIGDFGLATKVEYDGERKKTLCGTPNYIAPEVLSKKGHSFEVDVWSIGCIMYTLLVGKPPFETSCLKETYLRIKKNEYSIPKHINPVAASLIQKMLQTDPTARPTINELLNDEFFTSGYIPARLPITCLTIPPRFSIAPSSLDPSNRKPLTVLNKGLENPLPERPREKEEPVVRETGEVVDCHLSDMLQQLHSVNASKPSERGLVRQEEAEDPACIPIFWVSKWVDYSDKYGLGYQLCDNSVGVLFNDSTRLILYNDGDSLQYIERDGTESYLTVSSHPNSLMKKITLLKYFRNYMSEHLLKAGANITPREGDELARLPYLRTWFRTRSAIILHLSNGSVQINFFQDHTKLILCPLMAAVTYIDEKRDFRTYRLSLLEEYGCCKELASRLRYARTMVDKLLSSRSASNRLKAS
Sfp inh = blocks B. subtilis Sfp PPTase activity. Q9F4F7. Biochemical Sfp PPTase activity, qHTS. Potency, µM, inactives show largest response in the series, negative = inhibition, actives largely listed as inhibitors. 3.5% of 310,000 active;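 note: the enzyme is Sfp with the accession as filed and its product quenches rhodamine fluorescence; 0% = enzyme reaction without inhibitor and -100% = no enzyme wells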
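Sfp 15 nM + cpd, 15 min RT; start w/ rhodamine-CoA 5 uM, BHQ-2-YbbR 12.5 uM (final); 50 mM Hepes pH 7.6, 10 mM MgCl2, 0.01% NP-40, 0.01% BSA; read 525/598 nm at 0 and 30 min.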
Numbers without * were called inactive; ? = inconclusive; / = no result given; ! = a repeat was not active; [ ] = another dose, or the depositor's remark. Calls come from the whole dose curve; as a rule, active = well fitted curve in the direction sought with a large enough effect; inconclusive = small, poorly fitted or top-dose-only effect, or another doubt; inactive = no such curve, though single readings can be large; an effect the other way counts as inactive or inconclusive. Potency is the fitted concentration of half-maximal effect.

SMILES	JMJD2A Tudor	HP1b binding inh	BAZ2B block	G9a block	PLK1 PBD block	Sfp inh
CCOC(=O)c1oc2ccc(S(=O)(=O)n3nc(-c4ccc(Br)cc4)cc3N)cc2c1C	-24.2%	23.0%	-25.6%	-34.0%[59 µM]	/	/
COc1ccc(C2(C)NC(=O)N(CC(=O)Nc3c(C)n(C)n(-c4ccccc4)c3=O)C2=O)cc1 (stereo not given)	4.1%	16.9%	-1.7%	56.2µM*	1.7%	/
O=C(NNC(=O)c1ccc(F)cc1)C(=O)N1CCCCC1	25.1µM*	10.0%	8.0%	?	-9.6%	5.6%
Cc1ccccc1Nc1c(-c2cccnc2)nc2cccc(C)n12	-27.4%	29.9%	?	-28.5%	-3.5%	8.1%
COc1cc(C#N)ccc1OC(=O)c1cccc(S(=O)(=O)N2CCN(C)CC2)c1	-6.2%	17.7%	10.9%	50.1µM*	-26.1%	/
Cc1n[nH]c(C)c1CCCCOc1ccccc1	-31.8%[57.1 µM]	12.9%	-19.6%	50.1µM*	-25.0%	5.0%
CCCOc1ccc(-c2nc(SCc3ccccc3)[nH]c(=O)c2C#N)cc1OC	?	21.3%[57 µM]	-2.9%	?	26.7µM*	2.4%
Cc1cc(F)ccc1NC(=O)CCc1c(C)nn(-c2ccc(N3CCCCC3)nn2)c1C	?	3.2%	-36.2%[57.1 µM]	?	21.2µM*	14.8%
Clc1ccccc1C(c1ccccc1)(c1ccccc1)n1ccnc1	28.2µM*	-15.9%	22.4µM*	4.4%[59 µM]	-11.8%	-60.3%
CCCNC(=O)N(C)C[C@@H]1Oc2ncc(Br)cc2C(=O)N([C@H](C)CO)C[C@@H]1C	/	/	/	/	-20.0%	/
O=C(O)COc1ccc(OCCNC[C@@H](O)COc2ccccc2)cc1	/	/	/	/	/	-8.8%
Cc1ccc(C(=O)NC2CCN(S(=O)(=O)c3ccccc3)CC2)cc1	12.0%	23.2%	-14.1%	18.1%	10.8%	18.3%
COC(=O)c1ccccc1N1C(=O)[C@@H]2C(c3ccc(F)cc3)=NO[C@@H]2C1=O	-6.4%	42.5%	/	14.0%[59 µM]	-2.5%	10.8%
CS(=O)(=O)N1CCN(c2nc(-c3ccccc3)cs2)CC1	-33.7%	-22.4%	?	-0.6%[59 µM]	0.3%	-3.2%
CC(=O)c1c(C)nc(-c2ccc(Cl)cc2)nc1N	-17.4%	24.0%	79.4µM*	-45.6%	-18.2%	-16.4%
Cc1nn(-c2ccc(N3CCCC3)nn2)c(C)c1CCC(=O)NCc1ccccc1	-10.3%	51.2%	-20.9%	3.7%[59 µM]	/	/
COCCNC(=S)N/N=C/c1c2ccccc2cc2ccccc12	15.5%	92.9%	2.0%	79.4µM*	?	3.1%
O=C(N/N=C/c1c[nH]c2ccccc12)c1[nH]c2ccc(Br)cc2c1-c1ccccc1	?	-7.2%	-27.8%	20.9%[59 µM]	8.44µM*	33.4%
Cc1ccc(CN2CCSc3ccc(C(=O)N4CCN(c5ncccn5)CC4)cc32)cc1	?	-8.8%	-29.3%	-24.8%[12.7 µM]	-0.3%	50.1µM*
Cc1nnsc1NC(=O)OCC(C)C	12.9%	29.7%	-0.6%	8.0%	2.4%	9.2%
CC(=O)c1cc(CC=C(C)C)c(O)cc1O	12.3%[11.4 µM]	-14.8%	0.1%[57.1 µM]	23.3%	29.9µM*	12.1%
Nc1nnc(CC(=O)N/N=C/c2cccc([N+](=O)[O-])c2)s1	-12.2%	27.3%	-32.1%	38.1%[12.7 µM]	-13.4%	50.1µM*
COCc1c(C(=O)N/N=C\c2ccccn2)nnn1-c1nonc1N	79.4µM*	24.3%	39.8µM*	0.794µM*	4.9%	56.2µM*
O=C(O)CCc1ccc(-c2ccccc2)n1-c1ccc(C(=O)O)cc1	-31.4%	24.6%	-5.4%	14.1µM*!	-15.2%	-5.4%
O=C(CN1CCN(c2ccc(O)cc2)CC1)Nc1cc([N+](=O)[O-])ccc1Cl	?	-20.5%	?	5.62µM*	-15.1%	?
SMILES	JMJD2A Tudor	HP1b binding inh	BAZ2B block	G9a block	PLK1 PBD block	Sfp inh
Cc1ccccc1NC(=O)N1CCN(S(=O)(=O)c2ccccc2)CC1	?	?	-0.2%	-15.4%	16.8µM*	-8.5%
OCCCN=c1cc(-c2ccccc2)oc2ccc(Cl)cc12	-11.2%	40.2%	-5.6%	?	-0.9%	5.3%
Cc1ccc(NC(=O)C2CCCO2)cc1[N+](=O)[O-] (stereo not given)	-9.7%	20.2%	0.3%	-5.2%	2.5%	16.2%
COc1ccc(N2CCN(CCCNC(=O)Cn3c(=O)c4cccn4c4ccccc43)CC2)cc1	-34.8%	?	?	39.8µM*	-12.3%	11.6%
C[C@H]1COC(=O)[C@H]2CCCN2C(=O)[C@@H](C)COC(=O)[C@H]2CCCN2C1=O	/	/	/	/	/	-10.3%
C#Cc1ccc([C@H]2C=C(C(=O)O)O[C@@H](OCCCCO)C2)cc1	-14.8%	43.2%	/	/	-15.6%	/
S=c1[nH]nc(COc2ccccc2)n1/N=C/c1ccccc1Cl	56.2µM*	-1.2%	-21.9%	2.24µM*	26.7µM*	?
COC(=O)NC(/C=C/c1ccccc1)C(C(C)=O)C(=O)OC (stereo not given)	/	/	/	/	/	-17.3%
OC(c1ccccc1)c1nc(-c2ccc(F)c(Cl)c2)cs1 (stereo not given)	/	/	/	/	-7.8%	/
CC(NC(=O)Cc1ccc(NC(=O)N2CCSc3ncccc32)cc1)c1ccccc1 (stereo not given)	-5.9%	36.3%	-13.1%	?	/	/
COC(=O)C(C(=O)OC)C(Cc1cc(F)cc(F)c1F)NC=O (stereo not given)	/	/	/	/	/	-8.5%
NC(N)=NN=Cc1ccnc2ccccc12	/	/	/	/	-10.8%	/
Cc1ccccc1C(OCCN(C)C)c1ccccc1 (stereo not given)	28.2µM*!	32.4%	-0.1%	39.8µM*!	?	14.1%
O=C(NCc1cccnc1)c1cc(S(=O)(=O)N2CCCCC2)ccc1Cl	5.8%	37.8%	10.5%	2.5%[59 µM]	-8.6%	-5.0%
Cc1cccc(/C=C(\c2nc3ccccc3[nH]2)S(=O)(=O)c2ccccc2)c1	-24.2%	27.5%	3.2%	-9.5%	-19.0%	-8.1%
Cc1c(P(=S)(c2ccccc2)c2ccccc2)c2ccccc2n1CCCc1ccccc1	-2.0%	/	/	/	/	/
CNC(=O)Cn1nc(-c2ccc(C)cc2)c2ccccc2c1=O	?	-3.0%	1.4%	19.4%[59 µM]	11.9µM*	5.0%

Compound activity (PubChem)
